# In the library only some 11% were active in any assay of this set; here they are far more common.
# JMJD2A Tudor = JMJD2A Tudor domain (human) inhibition | AlphaScreen JMJD2A-Tudor / H3K4me3 peptide binding | AID 504339 | 390,000 compounds, 4.4% hits | Potency, µM (top dose mostly 114 µM), most hits filed as inhibitors; also: nearly all actives have a fitted effect of over 50% in size
# BAZ2B inh = inhibitors of human BAZ2B bromodomain. AID 504333. 360,000 compounds, 4.4% hits. AlphaScreen BAZ2B-H3K14Ac peptide displacement. Potency, µM (doses to about 114 µM), most hits filed as inhibitors; also: nearly all actives have a fitted effect of over 60% in size
#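 BAZ2B (50 nM) with biotin-H3(5-23)K14Ac peptide (50 nM) in PBS pH 7.4, 0.01% Tween-20, preformed 30 min, then compound 30 min at room temperature; top concentration 110uM. AlphaScreen streptavidin donor/nickel chelate acceptor beads (10 ug/mL final), 20 min dark, signal read.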
# HP1b binding inh = inhibitors of HP1-beta chromodomain binding to methylated histone tails. 390,000 compounds, 0.56% hits. AlphaScreen HP1-beta / biotin-H3K9me3 peptide binding. AID 540317. Potency, µM (series often up to 114 µM), most hits filed as inhibitors; also: nearly all actives have a fitted effect of over 70% in size
#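 AlphaScreen: HP1-beta (50 nM) preformed 30 min with biotin-H3(1-18)K9me3 peptide (50 nM) in PBS pH 7.4, 0.01% Tween-20. Compound added for 30 min at RT, then streptavidin donor/nickel chelate acceptor beads (10 ug/mL) for 30 min.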
# L3MBTL1 block = L3MBTL1 (human) inhibition; Q9Y468; AlphaScreen L3MBTL1–H3K9me1 peptide binding; Potency, µM (doses to about 57.1 µM), actives largely listed as inhibitors; 230,000 compounds, 0.66% hits; also: nearly all actives have a fitted effect of over 60% in size
#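 L3MBTL1 50 nM + b-AHA-H3(1-15)K9me1 75 nM, 30 min RT; compound added, 30 min RT; streptavidin donor/Ni-chelate acceptor beads 10 ug/mL each final, 30 min RT dark; AlphaScreen read.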
# G9a block = blocks human histone lysine methyltransferase G9a | Q96KQ7 | G9a H3K9 monomethylation, AlphaScreen, 2 h | Potency, µM (highest dose often 102 µM), hits mostly inhibitors | 350,000 compounds, 8.8% hits | AID 504332; also: nearly all actives have a fitted effect of over 75% in size
#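 G9a (20 nM) was preincubated 15 min with compound, then reacted 2 h at room temperature with 500 nM biotin-H3K9 peptide and 20 µM SAM. Monomethyl-H3K9 detected by AlphaScreen using anti-H3K9me1 antibody.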
# Numbers stand for hits; . = inactive; ? = inconclusive; / = no result given; [ ] = dose if it differs, or a comment. Calls follow the shape of the dose curve; as a rule, active = well fitted inhibition curve with a large enough effect; inconclusive = small, poorly fitted or top-dose-only effect; inactive = no such curve, though single readings can be large or run the other way.
SMILES,JMJD2A Tudor,BAZ2B inh,HP1b binding inh,L3MBTL1 block,G9a block
CCc1ccc(CNC(=O)CCc2c(C)nn(-c3ccc(N4CCCC4)nn3)c2C)cc1,.,?,.,/,.
COCCNc1nnc(SCC(=O)NNC(=O)c2ccc([N+](=O)[O-])cc2)s1,.,.,.,.,35µM
CCn1c(=O)c([N+](=O)[O-])c(N2CCN(Cc3ccc4c(c3)OCO4)CC2)c2ccccc21,?,?,?,.,31.6µM
COc1cc2[nH]c(=O)n(Cc3ccc(C(=O)NCc4ccccc4)cc3)c(=O)c2cc1OC,.,.,.,/,.
CC1=C(C(=O)OCc2ccccc2)C(c2ccccc2)NC(=O)N1CCCCCC(=O)O (centres undefined),.,.,.,.,79µM
COc1ccccc1C1C2=C(N=C3SCC(=O)N31)c1ccccc1CC2 (centres undefined),.,?,.,.,?
Nc1ccc2c(c1)N1CCN=C1S2,.,.,.,.,7.08µM
COc1ccc(-c2nnc3n2N=C(c2c(OC)cccc2OC)CS3)c(OC)c1,.,/,/,/,/
Cc1ccc(N=Nc2ccc(O)c3ncccc23)cc1C,?,.,.,/,?
CCCOc1ccc(/C=C/C(=O)Nc2sc(C)c(C)c2C(=O)OCC)cc1OC,79µM,.,?,/,3.2µM
COc1ccc(N=Nc2n(C)c3ccccc3[n+]2C)cc1,/,39.8µM,/,.,/
CC(=O)Nc1ccc2nc(NC(=O)c3cccnc3)sc2c1,.,.,.,.,.
CC(C)c1ccc(/C=C(\NC(=O)c2ccccc2)C(=O)NCCCn2ccnc2)cc1,.,?,.,/,.
Nc1ccc(Nc2ccccc2)c(Cl)c1,?,50µM,?,.,?
CC(C)(C)OC(=O)N1CCC(c2c(C(=O)NCc3cccc(Cl)c3)cnn2-c2ccc(F)cc2)CC1,.,.,.,/,.
CCSc1nnc(NC(=O)C(CC)(C(F)(F)F)C(F)(F)F)s1,.,?,.,/,50µM
Oc1ccc(Br)cc1CN1CCCCCCC1,6.3µM,50µM,.,/,?
COc1ccc(-c2ccc(C(C)=O)cc2)cc1C1C2C=CCC(C)C2C(=O)N1Cc1ccccc1 (centres undefined),?,/,.,/,/
Cc1nc2ccc(NC(=O)c3cc(Cl)ccn3)cc2s1,.,79.4µM,.,/,44.7µM
Cc1ccc(C(=O)Nc2ccc3oc(-c4ccc(C(C)(C)C)cc4)nc3c2)cc1,.,.,.,/,.
Cc1cc(C(=O)CN2C(=O)C(=O)N(Cc3ccccc3)C2=O)c(C)n1CC1COc2ccccc2O1 (centres undefined),.,.,.,.,.
CCCn1c(=O)[nH]c(=O)c2c1nc(-c1ccc(OC(F)(F)C(F)C(F)(F)F)cc1)n2CCOC (centres undefined),.,.,.,/,25.1µM
Cc1ccc(S(=O)(=O)N/N=C2/CC(c3ccccc3)Oc3ccccc32)cc1[N+](=O)[O-] (centres undefined),.,?,.,/,40µM
Cc1ccc(NC(=O)CSCC#N)cc1,.,.,.,/,50µM
CCN(CC)CCN(C(=O)CCS(=O)(=O)c1ccccc1)c1nc2c(C)cc(C)cc2s1,.,.,.,/,44.7µM
SMILES,JMJD2A Tudor,BAZ2B inh,HP1b binding inh,L3MBTL1 block,G9a block
CCOc1ccc(OCC)c(NC(=O)c2csc3c2CCCC3)c1,.,.,.,/,.
CCc1cccc(NC(=O)CSC2=Nc3ccccc3N=C(c3ccc(F)cc3)C2)c1,.,.,.,/,.
O=C(COC(=O)c1cccnc1Cl)c1ccc(F)cc1,.,.,.,.[11.4 µM],.
COc1cccc(C=Nc2cc(C(C)C)c(O)cc2C)c1O,56.2µM,/,79.4µM,/,/
COc1ccc(C2C(C(C)=O)=C(O)C(=O)N2c2nc3ccccc3s2)cc1OC (centres undefined),?,.,.,/,50.1µM
Cc1ccc(NC(=O)C(=O)NCC(c2ccc3c(c2)OCO3)N2CCN(C)CC2)cc1C (centres undefined),.,.,.,/,.
COc1cc(OC)c(NC(c2nnc(-c3ccccc3)o2)c2ccc(F)cc2Cl)cc1Cl (centres undefined),?,?,.,/,11µM
Cc1cccc(N2CC(c3nc4ccccc4n3CCC3CCCCC3)CC2=O)c1 (centres undefined),.,.,.,/,?
CCOC(=O)c1oc2c(O)c(O)ccc2c(=O)c1-c1nncn1-c1ccccc1,?,?,.,?,3.16µM
